From PubChem BioAssay
This is a sample that favours compounds with a hit; in the whole collection about 20% have one here.
Pf growth 96h: P. falciparum growth inhibition at 96 hours; P. falciparum luciferase reporter growth, 96 h; Potency, µM (series often up to 28.7 µM), for inactives: at the top dose activity change, negative = inhibition, most hits filed as inhibitors; 320,000 compounds, 6.9% hits; AID 504834; note: potency is the fitted concentration of half-maximal effect; % is set by controls: 0 for no effect and ±100 for the full control effect
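Two-generation exposure (96 h) targets delayed-death phenotype. Reporter parasites carrying integrated firefly luciferase, in red cells at 2% hematocrit and 0.05% parasitemia final, kept at 37 C, 5% CO2; luminescence loss indicates inhibition.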
CHX counter: counter-screen for Shiga toxin inhibitors: cycloheximide protein synthesis inhibition | cell reporter, cycloheximide protein synthesis inhibition counterscreen | max response, % | 300,000 compounds, 12% hits; in the data active = max response mostly above about 13%, no sharp cut-off; inactive = mostly below about 14%; note: read at 38.3 µM for the half of the compounds with a filed dose; 0% is about no effect
HCMV inh: human cytomegalovirus inhibition; HFF cells, HCMV-luciferase reporter, 72 h; stronger effect = lower value; 410,000 compounds, 4.5% hits; AID 1259415; activity change, negative = inhibition, % at 57.5 µM; in the data active = activity change below about -60%; inconclusive = no clear call, values can overlap the other calls; inactive = above about -39%; note: % is set by controls: 0 for no effect and ±100 for the full control effect
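Luciferase read-out from HCMV-luciferase-infected HFFs (MOI 1 PFU/cell) 72 h post infection at 37C; compounds added after 16 h cell attachment; activity normalized between buffer-only basal and Salinomycin (10uM) inhibitor controls.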
Shiga inhibitor: blocks Shiga toxin action in Vero cells | inhibition, % at 38.7 µM | 290,000 compounds, 9.2% hits | Vero cells, Shiga toxin protein synthesis inhibition reporter; in the data active = inhibition mostly above about 28%, no sharp cut-off; inactive = mostly below about 43%; note: 0% is about no effect
Pf growth 48h: P. falciparum growth inhibition at 48 hours (one generation); AID 504832; 310,000 compounds, 5.9% hits; Potency, µM (titrated, usually from 28.7 µM), inactives show at the top dose activity change, negative = inhibition, actives largely listed as inhibitors; P. falciparum luciferase growth in erythrocytes, 48 h; note: potency is the fitted concentration of half-maximal effect; % is set by controls: 0 for no effect and ±100 for the full control effect
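First compound was added to culture medium, then infected red cells at 0.1% parasitemia and 2% hematocrit (final). After incubation at 37 C under 5% CO2, luciferase detection reagent was dispensed and light output recorded.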
Active calls of the source: *; i = inactive; ? = inconclusive; nt = no result shown; [ ] = remark or other dose. Unless noted, calls come from the whole dose curve; as a rule, active = well fitted inhibition curve with a large enough effect; inconclusive = small, poorly fitted or top-dose-only effect, or another doubt; inactive = no such curve, though single readings can be large or run the other way.

SMILES	Pf growth 96h	CHX counter	HCMV inh	Shiga inhibitor	Pf growth 48h
CCCCc1ccc(NC(=O)c2ccc(N(C)S(C)(=O)=O)cc2)cc1	-1.9%	-1.2	-80.9*	-13.0	3.5%
CN(CC(=O)Nc1ccccc1Br)C(=O)CNC(=O)c1ccc(Oc2ccccc2)cc1	-11.3%	60.1*	-63.0*	55.2*	?
CCCCNc1nc2sc3c(c2c(=O)n1-c1cccc(Cl)c1)CCN(C)C3	0.37µM*	-4.2	-6.5	-11.7	1.85µM*
COc1ccc2c(c1)c(C(=O)CNc1nc(C)cs1)c(C)n2C	2.94µM*	-3.7	22.1	-23.3	?
Cc1c(NC(=O)c2c(F)c(F)c(F)c(F)c2F)c(=O)n(-c2ccccc2)n1C	-1.7%	-3.1	11.0	-13.1	-12.3%
CC1CCCCC1NC(=O)CCCCn1c(=O)[nH]c2ccsc2c1=O (centres undefined)	-2.8%	-6.0	-1.1	-12.3	-13.6%
Cc1c(C)c2c(OCC(=O)NCc3ccco3)cc3c(c2oc1=O)CCC(C)(C)O3	-21.4%	0.9	9.8	-2.2	27.1%
Cc1cc(C(=O)COC(=O)c2cnccn2)c(C)n1-c1ccc(Br)cc1	nt	nt	-29.4	nt	nt
CN(C)c1ccc(C=C(c2nnnn2-c2ccccc2)c2nnnn2-c2ccccc2)cc1	i	-1.6	-39.2	-14.2	9.28µM*
Cc1ccc(-n2cc(CNCCc3cscn3)c(-c3ccc(F)cc3)n2)cc1	7.4%	10.2	-29.8	28.5	?
O=C(O)c1ccc(N/N=C/c2cc3cc4c(cc3nc2Cl)OCCO4)cc1	0.0%	11.7*	110.0	-2.3	-4.1%
CCN(CC(=O)Nc1ccccc1C(F)(F)F)C(=O)c1ccc2[nH]c3c(c2c1)CC(C)CC3 (centres undefined)	?	nt	-20.6	nt	14.7µM*
CC(=O)c1cccc(NC(=O)CSc2nnc3ccc(-c4ccc(F)cc4)nn23)c1	nt	nt	-15.2	nt	nt
CSc1ccccc1NC(=O)Nc1cccc(Cl)c1Cl	36.2%	10.1*	-22.3	-6.1	nt
CCOc1ccc(N2C(=O)CCC2=O)cc1	nt	-1.3	67.1	-2.5	12.6%
O=C(CSc1nnnn1-c1cccnc1)Nc1ccc(F)cc1F	6.3%	-2.2	6.6	-2.6	0.5%
COc1ccc2cc(C(C)C(=O)NC3CCC(O)CC3)ccc2c1 (centres undefined)	18.6%	-2.1	-3.7	-3.3	-4.3%
O=C(Nc1ccc2c(c1)OCO2)c1ccc2c(c1)OCO2	392.9%	39.6*	8.3	67.2*	274.9%
Cc1noc(/C=C/N(C)C)c1S(=O)(=O)N1CCCC(C(=O)N2CCCCC2)C1 (centres undefined)	-5.1%	-1.6	-12.8	-3.2	9.28µM*
C=C(NC(C)=O)c1c(F)cccc1F	27.9%	nt	1.9	nt	44.8%
COc1ccccc1C(=O)Nc1c(C)cc(Br)cc1C	?	10.6	-60.7*	17.8	-8.1%
O=C(O)c1ccc(-c2nc(-c3ccccc3Cl)cs2)cc1	78.2%	28.8*	36.7	143.5*	57.2%
O=C(COc1ccc(Br)cc1CO)Nc1ccc(F)cc1	-11.4%	9.1*	-1.6	35.2	-8.8%
CCOC(=O)N1CCC(N2C(=O)c3ccccc3C2Nc2cc(Cl)c(OC)cc2OC)CC1 (centres undefined)	?	-2.8	9.2	-14.7	13.1µM*
COCCNc1cnn(-c2ccccc2)c(=O)c1Cl	?	25.3*	7.6	39.0*	0.4%
SMILES	Pf growth 96h	CHX counter	HCMV inh	Shiga inhibitor	Pf growth 48h
CCCCC(=O)NC(=S)Nc1nnn(CCC)n1	?	11.5	-98.2*	19.4	-4.4%
COc1ccccc1CNC(=O)C1CCCN(C(=O)c2cnn(-c3ccc(F)cc3)c2-n2cccc2)C1 (centres undefined)	nt	nt	11.9	nt	nt
CCOC(=O)c1c(NC(=O)COC(=O)c2ccc(NC(=O)CC#N)cc2)sc(C(=O)NC)c1C	-25.6%	nt	0.0	nt	13.1µM*
CCC(C)(C)NC(=O)CN(C(=O)C(=O)Nc1ccc2c(c1)OCCO2)C1CC1	13.0%	12.4*	-4.8	14.2	17.8%
COc1ccccc1Nc1nc(N)nc(CCl)n1	-10.2%	20.8*	?	38.5*	?
O=c1c2ccccc2nc(/C=C\c2cccc(Br)c2)n1-c1ccc(O)cc1	nt	nt	-92.0*	nt	nt
O=C(Nc1ccon1)c1ccc2c(c1)OCO2	nt	42.7*	79.8	31.1*	82.0%
COc1ccccc1/C=N/NC(=O)c1nnn(-c2nonc2N)c1-c1cccs1	105.0%	-0.9	nt	-4.3	8.4%
COc1ccccc1/C=C/C(=O)Nc1nc2n(n1)C(c1ccc(F)cc1)C=C(c1ccccc1)N2 (centres undefined)	nt	nt	-1.1	nt	nt
O=C(CCC1CCCCC1)NNC(=O)c1cnccn1	?	-4.1	6.5	-5.2	13.1µM*
FC(F)(F)c1cccc(N2CCN(c3nnnn3-c3ccccc3)CC2)c1	-23.7%	-2.7	-26.9	-2.6	-4.1%
COc1ccc2ccccc2c1/C=N\NC(=O)c1ccc(C)s1	-31.7%	20.3	?	26.4	3.8%
Cc1ccc2c(C(=O)CN3CCN(C(=O)c4ccco4)CC3)c(C)[nH]c2c1	?	-0.5	32.2	-1.4	?
CN1OC[C@@H]2CN(S(=O)(=O)c3ccccc3)[C@H](c3ccc(N4CCCCC4)cc3)C[C@@H]21	nt	nt	-27.9	nt	nt
CC(C)Oc1ccccc1NC(=O)CSc1nccn1C	0.9%	5.5	9.1	-11.5	12.8%
CCN(CC(=O)NCC1CCCO1)S(=O)(=O)c1ccc(Cl)cc1 (centres undefined)	?	-0.5	-11.0	1.5	6.7%
CCOC(=O)c1ccc(NC(=O)c2oc(=O)c3ccccc3c2-c2ccccc2)cc1	nt	nt	11.5	nt	nt
CCCN1C(=O)c2ccccc2NC1c1ccc(Br)cc1 (centres undefined)	-1.4%	1.1	-9.2	2.4	?
CC1CC(C)CN(CCCNC(=O)c2ccc3c(c2)ncn3C2CCCC2)C1 (centres undefined)	10.4µM*	6.3	?	15.2	?
CC(=O)c1cccc(NC(=O)c2cc(-c3cccs3)on2)c1	2.7%	14.3*	-20.9	32.1	172.8%
COC(=O)C(Cc1ccccc1)NC(=S)NC(=O)c1ccccc1 (centres undefined)	8.4%	12.0	-17.1	26.8	i
O=C(Cc1ccc(F)cc1)N/N=C/c1ccc(-c2ccc(Cl)c(C(=O)O)c2)o1	1.8%	-1.6	35.4	1.8	-2.1%
NC1=NC[C@H](Cc2ccc(O)cc2)N1CC1CCCCC1	2.62µM*	-1.5	-5.1	-6.5	5.86µM*
CCN1C(=O)C(NC(C)=O)c2cc(OC)ccc21 (centres undefined)	19.6%	-5.1	-18.1	-12.1	14.8%
COc1ccc([C@H]2CC(=O)C=C(c3ccc(F)cc3OCc3ccccc3)C2)cc1OC	?	nt	-18.4	nt	9.28µM*
CCCCc1c(C)nc2nc(SCc3ccc(Cl)cc3)[nH]n2c1=O	?	-3.7	52.9	7.2	-9.9%
COc1ccc(CCC(=O)Nc2ccc(S(=O)(=O)N3CCOCC3)cc2)cc1	230.6%	5.1	53.1	2.4	-17.6%
